Results reported in PubChem BioAssay (EPA / NIEHS).
Several values for one entry are separate records, joined by “and”; a condition that tells them apart may be missing. Identical values can stand only once. Results filed as inconclusive are left out. Where a structure was tested more than once in an assay, its records may differ in their call. Activity calls are given as the source filed them. The calls were made as follows: active = hit-call score of the fitted dose curve at least 0.9, where 1 is the maximum; inconclusive = response in the unintended direction; inactive = score below 0.9.

Legend:
[1] = ACEA_ER_AUC_viability: ACEA Biosciences xCELLigence Real-Time Cell Analysis on Estrogen Receptor Agonism for Viability (AID 2283782);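 also: hit means loss of impedance signal meaning reduced cell growth or viability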
Method in brief: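 Continuous-exposure impedance cell analysis uses T-47D cells in charcoal-stripped serum, eight 1:4 dilutions topping at 100 uM final, biological duplicate. Area under the growth curve at 80 h is fitted against DMSO baseline.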

[2] = molecular target: AR (gene 367) (UniProt P10275); test: ACEA_AR_antagonist_80hr: ACEA Biosciences xCELLigence Real-Time Cell Analysis on Androgen Receptor Antagonism for Proliferation (AID 2283787);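 also: 22Rv1 human prostate cancer cells with growth followed by electrical impedance; hits lower the impedance growth signal relative to DMSO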
Method in brief: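 Using 22Rv1 cells held in assay medium, we dosed compounds (100 uM maximum final, 1:4 serial, eight points, 0.5% DMSO at top) and recorded cell-electrode impedance; the 80 hr timepoint was analyzed against DMSO.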

[3] = molecular target: AR (gene 367) (UniProt P10275); test: ACEA_AR_agonist_80hr: ACEA Biosciences xCELLigence Real-Time Cell Analysis on Androgen Receptor Agonism for Proliferation (AID 2283783);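 also: hits increase impedance growth signal above DMSO baseline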
Method in brief: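 Real-time cell-growth kinetics were recorded by electrode impedance in 22Rv1 cells exposed to test chemicals up to 100 uM final; the 80 h timepoint served as the readout, fitted upward relative to DMSO controls, in biological duplicate.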

[4] = ATG_M_19_XSP1: Attagene TRANS-FACTORIAL Multi-Species (XSP1) HepG2 Assay for M19 Transcription Factor (Internal Marker) (AID 2283798)
Method in brief: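 Readout is reporter mRNA induction quantified via RT-PCR, 6-FAM labeling, HpaI digestion and capillary electrophoresis, fitted in the positive direction versus DMSO baseline. Transfected HepG2 cells exposed 24 h, medium including 3 nM 6-alpha-fluorotestosterone.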

[5] = ATG_M_32_XSP1: Attagene TRANS-FACTORIAL Multi-Species (XSP1) HepG2 Assay for M32 Transcription Factor (Internal Marker) (AID 2283799)
Method in brief: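 Reporter transcripts from the M32 internal-control unit measured by RT-PCR, FAM labelling, HpaI digestion and capillary electrophoresis after 24 h compound exposure of transfected HepG2, 3 nM 6-alpha-fluorotestosterone included; DMSO baseline, positive-direction fit.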

[6] = tested on: zebrafish Peroxisome Proliferator-activated Receptor gamma (PPARg), gene 557037; test: ATG_zfPPARg_XSP1: Attagene TRANS-FACTORIAL Multi-Species (XSP1) HepG2 Assay for zebrafish Peroxisome Proliferator-activated Receptor gamma (PPARg) (AID 2283801)
Method in brief: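 Trans-activation readout of chimeric zebrafish PPARg–GAL4 in transiently transfected human HepG2 cells, 24 h chemical exposure (medium includes 3 nM 6-alpha-fluorotestosterone). Reporter transcripts measured by RT-PCR and capillary electrophoresis, fitted as gain over DMSO.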

[7] = molecular target: Nuclear receptor subfamily 1 group I member 2 (Mus musculus) (UniProt O54915); test: ATG_mPXR_XSP1: Attagene TRANS-FACTORIAL Multi-Species (XSP1) HepG2 Assay for mouse Pregnane X Receptor (PXR) (AID 2283803)
Method in brief: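 Transiently transfected HepG2 cells expressing a receptor-Gal4 chimera drive a GAL4-UAS reporter; 3 nM 6-alpha-fluorotestosterone included. Reporter mRNA read 24 h post-dose by RT-PCR and capillary electrophoresis; gain of signal relative to DMSO.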

[8] = tested on: turtle Thyroid Hormone Receptor, alpha (TRa), gene 101949057; test: ATG_trTRa_XSP1: Attagene TRANS-FACTORIAL Multi-Species (XSP1) HepG2 Assay for turtle Thyroid Hormone Receptor, alpha (TRa) (AID 2283806)
Method in brief: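 After 24 h chemical exposure, reporter transcripts were measured by RT-PCR with fluorescent primer extension, HpaI digestion and capillary electrophoresis. Cells were transiently transfected HepG2 expressing exogenous NR-Gal4 chimeras; medium contained 3 nM 6-alpha-fluorotestosterone; fitted upward relative to DMSO.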

[9] = molecular target: zebrafish Thyroid Hormone Receptor beta (TRb), thrb (gene 30607) (UniProt Q9PVE4); test: ATG_zfTRb_XSP1: Attagene TRANS-FACTORIAL Multi-Species (XSP1) HepG2 Assay for zebrafish Thyroid Hormone Receptor beta (TRb) (AID 2283809)
Method in brief: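 HepG2 cells transiently transfected with multiplexed GAL4-UAS reporter units expressing chimeric zebrafish TRb–Gal4. Dosed 24 h with 3 nM 6-alpha-fluorotestosterone present; reporter mRNA measured by RT-PCR, HpaI digestion and capillary electrophoresis; gain of signal versus DMSO.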

[10] = ATG_XTT_Cytotoxicity_XSP1: Cytotoxicity Assessment in the Attagene TRANS-FACTORIAL Multi-Species (XSP1) HepG2 Assay (AID 2283810)
Method in brief: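 XTT viability readout taken at 24 hours post-dosing in HepG2 liver cells co-treated with 3 nM 6-alpha-fluorotestosterone. Signal loss relative to DMSO controls reflects cytotoxicity.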

[11] = tested on: turtle Estrogen Receptor (ERa), gene 101933533; test: ATG_trERa_XSP2: Attagene TRANS-FACTORIAL Multi-Species (XSP2) HepG2 Assay for turtle Estrogen Receptor (ERa) (AID 2283812);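 also: actives raise reporter signal above DMSO so AC50 reflects agonist activity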
Method in brief: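 Readout is reporter mRNA quantified by RT-PCR with capillary electrophoresis after 24 h compound exposure, increase relative to DMSO. Uses transiently transfected human HepG2 liver cells carrying a chimeric turtle ERa-Gal4 receptor driving GAL4-UAS reporters.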

[12] = ATG_M_06_XSP2: Attagene TRANS-FACTORIAL Multi-Species (XSP2) HepG2 Assay for M06 Transcription Factor (Internal Marker) (AID 2283811);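 also: internal background marker reporter mRNA measured by RT-PCR and capillary electrophoresis; hits are increases in signal above the DMSO baseline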
Method in brief: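 Cells of the human liver line HepG2 carried transfected reporter transcription units and were treated for 24 h. Induced reporter transcripts were detected by fluorescence after RT-PCR and capillary electrophoresis, with activity fitted in the gain direction against DMSO.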

AR (gene 367), sequence (P10275 whole entry, looked up): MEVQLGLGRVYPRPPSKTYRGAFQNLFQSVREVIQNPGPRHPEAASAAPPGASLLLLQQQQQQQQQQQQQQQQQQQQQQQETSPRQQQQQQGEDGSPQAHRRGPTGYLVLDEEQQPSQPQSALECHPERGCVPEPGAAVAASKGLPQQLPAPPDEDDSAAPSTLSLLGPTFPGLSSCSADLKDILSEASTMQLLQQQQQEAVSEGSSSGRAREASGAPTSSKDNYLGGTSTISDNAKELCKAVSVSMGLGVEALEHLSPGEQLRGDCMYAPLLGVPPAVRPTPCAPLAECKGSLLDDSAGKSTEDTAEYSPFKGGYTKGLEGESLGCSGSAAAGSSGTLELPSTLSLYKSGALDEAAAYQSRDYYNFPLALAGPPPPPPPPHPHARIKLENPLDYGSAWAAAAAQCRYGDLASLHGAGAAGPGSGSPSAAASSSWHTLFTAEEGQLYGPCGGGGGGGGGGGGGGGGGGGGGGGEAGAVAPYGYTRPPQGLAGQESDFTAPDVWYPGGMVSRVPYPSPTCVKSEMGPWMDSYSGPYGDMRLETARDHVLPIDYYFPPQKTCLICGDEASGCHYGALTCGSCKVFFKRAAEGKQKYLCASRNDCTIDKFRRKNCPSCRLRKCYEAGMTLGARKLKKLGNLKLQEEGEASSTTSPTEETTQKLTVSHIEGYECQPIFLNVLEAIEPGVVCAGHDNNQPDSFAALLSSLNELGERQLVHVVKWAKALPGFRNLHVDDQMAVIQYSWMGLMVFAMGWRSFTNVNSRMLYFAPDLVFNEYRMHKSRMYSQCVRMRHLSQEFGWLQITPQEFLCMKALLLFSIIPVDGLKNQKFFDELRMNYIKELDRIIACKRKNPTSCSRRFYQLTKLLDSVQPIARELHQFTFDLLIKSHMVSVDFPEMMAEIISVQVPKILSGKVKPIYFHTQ
Nuclear receptor subfamily 1 group I member 2 (Mus musculus), sequence (O54915 whole entry, looked up, the tested form may be a part): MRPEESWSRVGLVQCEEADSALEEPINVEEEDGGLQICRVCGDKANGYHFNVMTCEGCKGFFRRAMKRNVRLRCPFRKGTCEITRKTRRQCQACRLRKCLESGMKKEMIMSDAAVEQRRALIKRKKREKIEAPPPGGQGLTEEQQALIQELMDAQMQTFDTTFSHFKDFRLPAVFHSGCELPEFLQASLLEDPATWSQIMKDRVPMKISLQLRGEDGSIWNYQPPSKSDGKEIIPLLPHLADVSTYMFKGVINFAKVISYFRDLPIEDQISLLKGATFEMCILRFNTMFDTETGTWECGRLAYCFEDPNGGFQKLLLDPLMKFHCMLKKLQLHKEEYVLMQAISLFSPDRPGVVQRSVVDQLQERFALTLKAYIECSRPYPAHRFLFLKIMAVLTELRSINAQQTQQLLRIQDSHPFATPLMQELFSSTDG
zebrafish Thyroid Hormone Receptor beta (TRb), thrb (gene 30607), sequence (Q9PVE4 whole entry, looked up, the tested form may be a part): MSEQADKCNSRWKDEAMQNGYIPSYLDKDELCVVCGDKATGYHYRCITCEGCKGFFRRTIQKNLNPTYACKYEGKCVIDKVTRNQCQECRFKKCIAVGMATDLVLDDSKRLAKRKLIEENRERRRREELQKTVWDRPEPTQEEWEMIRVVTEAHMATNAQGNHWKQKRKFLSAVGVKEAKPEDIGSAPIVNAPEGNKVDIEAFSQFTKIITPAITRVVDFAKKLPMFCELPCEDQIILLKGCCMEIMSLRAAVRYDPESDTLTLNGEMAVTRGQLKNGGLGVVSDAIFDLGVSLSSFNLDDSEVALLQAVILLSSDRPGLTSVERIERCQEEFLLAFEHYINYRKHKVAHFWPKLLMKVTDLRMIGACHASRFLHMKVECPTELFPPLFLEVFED

For NCCCN1CCOCC1, the outcome [1] was “inactive” and the outcome [2] was “inactive”.

In the case of CCCCCOC(=O)CCC, the outcome [1] is reported as “inactive”.

For CCCCCCCCCCCCCCCC(=O)OC[C@H](O)[C@H]1OC(=O)C(O)=C1O, the AC50 [1] was 39.2 µM (active) and the AC50 [2] was 7.84 µM (active).

For C[Si](O[Si](C)(C)C)O[Si](C)(C)C, the outcome [1] was “inactive”, the outcome [3] was “inactive” and the outcome [2] was “inactive”.

With O=Nc1ccc(Nc2ccccc2)cc1 the AC50 [1] was 11.1 µM (active), the outcome [3] was “inactive” and the outcome [2] was “inactive”.

For CN(C)C(=N)N=C(N)N, the outcome [1] was “inactive”, the outcome [4] was “inactive” and the outcome [5] was “inactive”. For the same molecule, the outcome [6] was “inactive”, the AC50 [7] was 64.4 µM (active) and the outcome [8] was “inactive”. The outcome [9] was “inactive” and the outcome [10] was “inactive”.

For CCN(CC)c1ccc(C(=C2C=CC(=[N+](CC)CC)C=C2)c2ccc(S(=O)(=O)O)cc2S(=O)(=O)[O-])cc1, the outcome [2] was “inactive”.

For CC(C)=CCC[C@H](C)CC=O, the outcome [1] was “inactive”.

With NCCNCCN the outcome [1] was “inactive”.

For BrC1CCC(Br)C(Br)CCC(Br)C(Br)CCC1Br (stereo not drawn), the AC50 [1] was 8.63 µM (active) and the outcome [2] was “inactive”.

With O=C1CCCCCCCCCCCCCCO1 the outcome [1] was “inactive”.

For CC1=CC(=O)NS(=O)(=O)O1, the outcome [1] was “inactive”.

For CCN(CC)c1ccc2c(-c3ccccc3C(=O)O)c3ccc(=[N+](CC)CC)cc-3oc2c1, the AC50 [1] was 29.1 µM (active).

With NCCCCCCN the outcome [1] was “inactive”.

With CCCCCCCCCCCCN the AC50 [1] was 66.3 µM (active) and the AC50 [11] was 44.3 µM (active).

For Nc1cc([N+](=O)[O-])ccc1O, the AC50 [1] was 9.92 µM (active).

In the case of CCC/C=C/C=O, the outcome [1] is reported as “inactive” and the outcome [2] is reported as “inactive”.

In the case of CC(=O)c1c(C)cc(C(C)(C)C)cc1C, the AC50 [1] is reported as 77.7 µM (active).

For CC(C)(C)C(=O)c1ccccc1, the outcome [1] was “inactive”.

In the case of O=C(Oc1ccccc1)c1ccc(O)cc1, the AC50 [11] is reported as 30.6 µM (active) and the outcome [11] is reported as “inactive”.

In the case of CCCCCCOC(=O)CCCCC, the outcome [1] is reported as “inactive”.

With O=c1cc(-c2ccccc2)oc2cc(O)cc(O)c12 the AC50 [3] was 0.0729 µM (active), the outcome [2] was “inactive” and the outcome [12] was “inactive”. For the same molecule, the AC50 [11] was 9.68 µM (active) and 2.6 µM (active).

With CCCCCCCCCCCCCOS(=O)(=O)O the AC50 [1] was 73.8 µM (active) and the outcome [3] was “inactive”.

In the case of C=CC(=O)OCCOCCOCC, the AC50 [1] is reported as 81.2 µM (active).

For O=C[C@@H](O)[C@H](O)[C@H](O)CO, the outcome [1] was “inactive” and the outcome [2] was “inactive”.

For CCCCC[Si](OCC)(OCC)OCC, the outcome [2] was “inactive”.
